From PubChem BioAssay
Hits are enriched below; roughly 13% of the tested compounds scored in any of these assays.
HCV inh = blocks hepatitis C virus; Potency, µM (titrated, usually from 41.8 µM), actives largely listed as inhibitors; AID 651820; Huh7.5.1 HCVcc-Cre infection, luciferase reporter, 44 h; hit rate 3.4% among 340,000; active = well fitted inhibition curve with a large enough effect; inconclusive = small, poorly fitted or top-dose-only effect, or another doubt; inactive = no such curve, though single readings can be large or run the other way
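Reporter virus HCVcc-Cre (~0.5 moi) infects cells exposed to compound; seeding density 1,000 cells/well with 4 h settling beforehand. Luminescence, 15 sec read, taken 44 h post-infection following a 15 min RT substrate incubation.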
MARV entry inh = blocks Marburg virus binding to or entry into cells | hit rate 1.8% among 300,000 | Potency, µM (titrated, usually from 37.8 µM), hits mostly inhibitors | Marburg virus pseudotyped entry inhibition, cell reporter | AID 540276; calls by dose curve; tested in HEK293 cells
Lassa entry inh = inhibitors of Lassa virus binding or cell entry | Lassa virus pseudotype entry inhibition, cell reporter | Potency, µM (titrated, usually from 37.9 µM), actives largely listed as inhibitors | hit rate 1.2% among 300,000 | AID 540256; calls by dose curve; tested in HEK293 cells; note: nearly all actives have a fitted effect of over 50% in size
Cycloheximide cs = counter-screen for Shiga toxin inhibitors: cycloheximide protein synthesis inhibition. cell reporter, cycloheximide protein synthesis inhibition counterscreen. max response, %. hit rate 12% among 300,000. AID 2314; in the data active = max response mostly above about 13%, no sharp cut-off; inactive = mostly below about 14%; note: read at 38.3 µM for the half of the compounds with a filed dose
Shiga inhibitor = blocks Shiga toxin action in Vero cells. Vero cells, Shiga toxin protein synthesis inhibition reporter. inhibition, % at 38.7 µM. hit rate 9.2% among 290,000; in the data active = inhibition mostly above about 28%, no sharp cut-off; inactive = mostly below about 43%
FMDV inh = foot and mouth disease virus antiviral activity; Potency, µM (top dose mostly 57.9 µM), hits mostly inhibitors; FMDV antiviral cell-based qHTS; hit rate 1.2% among 410,000; calls by dose curve; tested in HEK293T cells; note: read-out not given here; nearly all actives have a fitted effect of over 45% in size
Each line names hits and unclear results; the compound was inactive in the other large screens.

O=C(CCC1CCCCC1=O)c1ccccc1 (stereo not given)	none
O=C(CSc1n[nH]c(=O)n1C1CC1)c1ccc(F)cc1	Cycloheximide cs 13.5 (no result: MARV entry inh, Lassa entry inh)
CN(N=O)c1ccc(O)c(O)c1	MARV entry inh 18µM, Lassa entry inh inconclusive (no result: HCV inh, Cycloheximide cs, Shiga inhibitor, FMDV inh)
Cc1ccc(NC(=O)C(NC2CCCc3ccccc32)c2ccccc2)c([N+](=O)[O-])c1 (stereo not given)	HCV inh inconclusive, MARV entry inh inconclusive, Cycloheximide cs 22, Shiga inhibitor active
CN(C)/[N+]([O-])=N/Oc1cc(O/[N+]([O-])=N/N2CCCC2CO)c([N+](=O)[O-])cc1[N+](=O)[O-] (stereo not given)	none (no result: HCV inh, MARV entry inh, Lassa entry inh, FMDV inh)
CCC(C)c1ccc(NC(=O)c2cccnc2)cc1 (stereo not given)	HCV inh inconclusive, Lassa entry inh inconclusive, Cycloheximide cs 43, Shiga inhibitor 59
O=C(c1ccc2ncsc2c1)N1CCCCC1	Lassa entry inh inconclusive
CC(C)c1ccc(S(=O)(=O)c2nnn3c2nc(NCc2cccs2)c2sccc23)cc1	Lassa entry inh inconclusive (no result: HCV inh, MARV entry inh, Cycloheximide cs, Shiga inhibitor)
O=C(NC1C(=O)NNC1c1ccc(Cl)cc1)c1ccc(F)cc1 (stereo not given)	none (no result: MARV entry inh, Lassa entry inh)
CCOC(=O)c1nn(-c2ccc(C)c(C)c2)c(=O)c2c(N)scc12	HCV inh 6.3µM
Cc1ccc(Cl)cc1N1CCN(C(=O)c2ccccc2SCC(=O)N2CCCC2)CC1	HCV inh 11.2µM, FMDV inh inconclusive (no result: MARV entry inh, Lassa entry inh, Cycloheximide cs, Shiga inhibitor)
Cn1c(N2CCCCC2)nc2c1c(=O)n(Cc1cccc(Br)c1)c(=O)n2C	HCV inh inconclusive
CCCn1c(C)cc(C(=O)COC(=O)c2nccnc2N)c1C	MARV entry inh inconclusive, Lassa entry inh inconclusive
COc1cc(/C=N/Nc2nc(N3CCCC3)nc(N3CCCC3)n2)ccc1O	HCV inh inconclusive
COc1ccccc1-c1oc2ccccc2c1C#CC(C)(C)O	HCV inh 10µM (no result: MARV entry inh, Lassa entry inh, Cycloheximide cs, Shiga inhibitor)
O=C(Nc1cc(Cl)cc2c1-c1ccc(Cl)cc1C2O)C(Cl)Cl (stereo not given)	HCV inh 11µM, MARV entry inh inconclusive, Lassa entry inh 13µM (no result: Cycloheximide cs, Shiga inhibitor)
CC/C(=N\NC(=O)c1cc(C2CC2)[nH]n1)c1ccccc1	Cycloheximide cs 15, Shiga inhibitor 69 (no result: MARV entry inh, Lassa entry inh)
COc1cnc(-c2ccccn2)nc1Sc1ccccc1	HCV inh 6.3µM, MARV entry inh inconclusive
COc1cc(NC(=O)c2ccc(F)cc2)c(OC)cc1NC(=O)CN1CCCCC1	HCV inh inconclusive, MARV entry inh inconclusive
Cc1ccsc1/C=N/N=C/c1sccc1C	Cycloheximide cs 48 (no result: MARV entry inh, Lassa entry inh, Shiga inhibitor)
O=C(O)c1ccccc1OC(=O)C12CC3CC(CC(C3)C1)C2	Lassa entry inh inconclusive
CC1c2ccccc2N(S(=O)(=O)c2ccccc2)C1C (stereo not given)	HCV inh inconclusive, MARV entry inh 3.55µM, Lassa entry inh inconclusive (no result: Cycloheximide cs, Shiga inhibitor)
O=C1OC(N2C(=O)CC[C@H]2C(=O)Nc2ccc3c(c2)OCO3)c2ccccc21 (stereo not given in full)	HCV inh 0.891µM (no result: MARV entry inh, Lassa entry inh)
Cc1cccn2cc(-c3ccc(F)cc3)nc12	MARV entry inh inconclusive, Lassa entry inh inconclusive, Cycloheximide cs 39, Shiga inhibitor 71
Cc1ccc(NC(=O)c2ccc3ncsc3c2)cc1S(=O)(=O)N(C)C	Cycloheximide cs 69.5, Shiga inhibitor 146.4 (no result: HCV inh, MARV entry inh, Lassa entry inh, FMDV inh)
O=C(CSc1ccccc1)N1CCC2(CC1)OCCO2	Cycloheximide cs 36.2, Shiga inhibitor 53.9
Cc1noc(C)c1C(=O)OCC(=O)Nc1cc(Cl)ccc1Oc1ccccc1	none
CCN(CC)c1ccc(NC2=C(Cl)C(=O)c3ccccc3C2=O)cc1	HCV inh inconclusive, MARV entry inh 4µM, Lassa entry inh 5.6µM, Cycloheximide cs 60, Shiga inhibitor 128, FMDV inh inconclusive
Cc1nn(Cc2ccc(Cl)cc2)c(C)c1NC(=O)c1ccc([N+](=O)[O-])cc1	FMDV inh inconclusive
N#Cc1cc2c(nc1SCc1ccncc1)CCC2	MARV entry inh inconclusive, Cycloheximide cs 42.6, Shiga inhibitor 102.4 (no result: FMDV inh)
COc1ccc(-c2ccc(SCc3ccccn3)nn2)cc1OC	Cycloheximide cs 28.8 (no result: MARV entry inh, Lassa entry inh)
O=c1ccc2c(o1)/C(=C/C=C(Cl)Cl)CCC2	HCV inh 15.8µM
O=C(NCC1CCCO1)c1ccc(N2CCCCC2)nc1 (stereo not given)	Cycloheximide cs 27.6, Shiga inhibitor 40.5
